Results filed as inconclusive are left out. Unmarked numbers belong to inactive results. Active and inactive are the calls of the source. Calls follow the shape of the dose curve; as a rule, active = well fitted inhibition curve with a large enough effect; inconclusive = small, poorly fitted or top-dose-only effect; inactive = flat fitted curve, though single readings scatter.

The text below walks through data of PubChem BioAssay (NCATS).
Potency is read from the fitted curve at half-maximal effect.

This test concerns Zika virus NS2B-NS3 protease. Kind of test: Primary screen GU AMC qHTS for Zika virus inhibitors (AID 1347154). Also: nearly all actives have a fitted effect of over 70% in size.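 As to activity change, negative = inhibition: 0% = no-inhibitor control and -100% = no-enzyme control.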 The note with it: Zika NS2B-NS3 unlinked protease, AMC fluorogenic substrate; series mostly up to 54.1 µM; activity change, negative = inhibition: at the top concentration. Summed up: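 Unlinked Zika NS2B hydrophilic domain–NS3 protease complex at 25 nM in 10 mM Tris-HCl pH 8.0, 0.01% Tween 20, with an AMC peptide substrate. Fluorescence change (340/450 nm) over 15 min at room temperature, normalized to controls, fitted to 4-parameter Hill.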
As for `C[C@H]1[C@@H]2Cc3ccc(O)cc3[C@@]1(C)CCN2C`, the “activity change, negative = inhibition” value is 2.69% [at 194 µM]. Take `C[C@]12CC[C@H]3[C@@H](CC[C@@]45O[C@H]4C(O)=C(C#N)C[C@]35C)[C@H]1CC[C@H]2O`: the “activity change, negative = inhibition” value was -9.87%. In the case of `C[N+]1(CCF)[C@@H]2CC[C@H]1CC(OC(=O)C(O)(c1ccccc1)c1ccccc1)C2` (stereo partly specified), the “activity change, negative = inhibition” value was 0.77%. The same measure, in the same setting: in the case of `Clc1ccc(C(c2ccc(Cl)cc2)C(Cl)(Cl)Cl)cc1` it was -13.2%. For the molecule `[N-]=[N+]=CC(=O)OC[C@H](N)C(=O)O`, the “activity change, negative = inhibition” value was 2.45%. In the case of `CNC(C)(C)Cc1ccccc1`, the “activity change, negative = inhibition” value was -1.63%. Take `C[C@]12CCC(=O)C=C1CC[C@@H]1[C@@H]2CC[C@@]2(C)[C@H]1CC[C@]2(C)O`: the “activity change, negative = inhibition” value was 2.84%. Take `c1ccc(CN2CCNCC2)cc1`: the “activity change, negative = inhibition” value is -4.18% [at 194 µM]. Consider `C[C@]12CC[C@H]3[C@@H](CCC4=CC(=O)CC[C@@H]43)[C@@H]1CC[C@@H]2OC(=O)CCC1CCCCC1`, for which the “activity change, negative = inhibition” value is -11.2%. Same read-out and setting: the same measure for `C[C@@H]1CC2=CC(=O)CC[C@@H]2[C@H]2CC[C@@]3(C)[C@@H](CC[C@]3(C)O)[C@@H]21`: -4.05%; for `CCc1cc2c(s1)-n1c(C)nnc1CN=C2c1ccccc1Cl`: 1.2%; for `CN1C(=O)NC(=O)C(C)(C2=CCCCC2)C1=O` (stereo unspecified): -0.912%.

For the molecule `CCCCC/C=C\C/C=C\C/C=C\C/C=C\CCCC(=O)NCC(=O)O`, the Potency was 25.6 µM (active).

On to `NC1=NC(=O)C(c2ccccc2)O1` (stereo unspecified), for which the “activity change, negative = inhibition” value is 1.16%. The same measure, in the same setting: the same measure for `ClCCN1CCCC1`: -4.84%. Turning to `C[C@@H](N)[C@@H](O)c1ccccc1`, the “activity change, negative = inhibition” value is -4.99%.
